# From ChEMBL document CHEMBL3988442, “University of Dundee, Small-Polar-MMV Screening Library” (2021)
# Among all 66,000 compounds or so, about 960 (1.5%) showed an effect of 50% or more. Shown is part of a subset that was picked to be rich in strong results.
# Test system: Trypanosoma brucei
# Assay: Trypanosoma brucei 72 hour study
# Type: functional, organism-based
# Set-up: scale not given: in the data most compounds retested in dose-response had high values
structure (smiles),measurement,setting,value
CCc1n[nH]c(C2CN(C(=O)c3cnc(C)cn3)CCO2)n1 (stereo not given),Percent Effect,10 µM,-10.87%
Cc1noc(C)c1CN1CCN(CC2CC2)c2ncccc2C1.O=C(O)C(F)(F)F.O=C(O)C(F)(F)F,Percent Effect,"30 µM, 30.03 µM",-2.749%
CNC(=O)C1CCCCN1C(=O)C1CCN(S(C)(=O)=O)CC1 (stereo not given),Percent Effect,"30.3 µM, […]",4.842%
Cc1nc(Nc2nncs2)cc(C2CNC2)n1.O=C(O)C(F)(F)F,Percent Effect,"30.3 µM, […]",-21.99%
CC(C)NC(=O)N1CCN(CCn2cccn2)c2ncccc2C1.O=C(O)C(F)(F)F,Percent Effect,"30.3 µM, […]",-82.31%
CN(C)CC(=O)N1CCCC2(CCN(c3ccccc3)C2=O)C1.O=C(O)C(F)(F)F (stereo not given),Percent Effect,"30.3 µM, […]",-9.805%
Cc1noc(C)c1CN1C[C@H](OCc2ccncc2)[C@H]2OCCC[C@H]21.O=C(O)C(F)(F)F.O=C(O)C(F)(F)F,Percent Effect,"30 µM, 30.03 µM",3.056%
CN(C)C(=O)[C@@H]1C[C@@H]2[C@@H](CCN2Cc2nccs2)O1.O=C(O)C(F)(F)F,Percent Effect,"30.3 µM, […]",-77.1%
Cn1ccc(CN2CCCC23CCN(Cc2ccccc2F)CC3)n1.O=C(O)C(F)(F)F.O=C(O)C(F)(F)F,Percent Effect,"30.3 µM, […]",-74.92%
O=C(NC1CC1)N1CCOCC2(CCN(Cc3cccs3)C2)C1.O=C(O)C(F)(F)F (stereo not given),Percent Effect,"30.3 µM, […]",-9.319%
Cl.c1nn(C2CCCCC2)cc1-c1cncn1CCCN1CCCCC1,Percent Effect,"30.3 µM, […]",-11.05%
Cc1cccc(C(=O)N2CCC3(CCN(c4cnn(C)c4)C3=O)C2)n1.O=C(O)C(F)(F)F (stereo not given),Percent Effect,"30 µM, 30.03 µM",-10.65%
CC(O)CNc1nc(-c2cccnc2)nc2c1CCC2 (stereo not given),Percent Effect,"30 µM, 30.03 µM",5.601%
CN(CC1CCCO1)c1nc(-c2cccnc2)nc2c1CCNCC2 (stereo not given),Percent Effect,"30 µM, 30.03 µM",0.7603%
c1cncc(-c2nc3c(c(NCC4(c5ccncc5)CC4)n2)CCC3)c1,Percent Effect,"30 µM, 30.03 µM",-5.668%
Cl.NC1CCc2nc(-c3cccnc3)nc(Nc3ccc(F)cc3)c2C1 (stereo not given),Percent Effect,"30.3 µM, […]",100.3%
CCc1noc(CNc2nc(-c3cccnc3)nc3c2CCNCC3)n1,Percent Effect,"30.3 µM, […]",2.358%
CN(C)c1cccc(C(=O)N2CCCC2c2ncc3c(n2)CCNC3)c1.Cl (stereo not given),Percent Effect,"30.3 µM, […]",-32.8%
CNS(=O)(=O)c1ccc(CNC(=O)N2CCOC(C)C2)cc1 (stereo not given),Percent Effect,"30.3 µM, […]",-5.397%
Cc1ccc2[nH]c(CNC(=O)C3CC4(CCNCC4)CN3C)nc2c1C (stereo not given),Percent Effect,"30 µM, 30.03 µM",-11.35%
CN(Cc1cncnc1)[C@@H]1CN(C(=O)c2ccco2)[C@@H]2CCCO[C@H]12.O=C(O)C(F)(F)F,Percent Effect,"30.3 µM, […]",-35.75%
c1cnc(Nc2cncc(C3CCCN(c4ncccn4)C3)n2)nc1 (stereo not given),Percent Effect,"30.3 µM, […]",-5.193%
OCCN1CCC(c2csc(Nc3cnccn3)n2)CC1,Percent Effect,"30.3 µM, […]",6.088%
COCC(=O)N1CCCC1c1csc(Nc2cnccn2)n1 (stereo not given),Percent Effect,"30.3 µM, […]",22.69%
CCC(=O)N1CCCC1c1csc(Nc2cnccn2)n1 (stereo not given),Percent Effect,"30.3 µM, […]",65.49%
NC(=O)CN1CCC(c2csc(Nc3cnccn3)n2)CC1,Percent Effect,"30.3 µM, […]",30.88%
CC(=O)N1CCCC1c1csc(Nc2cnccn2)n1 (stereo not given),Percent Effect,"30 µM, 30.03 µM",-20%
c1cnc(N2CCCC(c3csc(Nc4cnccn4)n3)C2)nc1 (stereo not given),Percent Effect,"30.3 µM, […]",86.19%
c1cnc(N2CCC(c3csc(Nc4cnccn4)n3)CC2)nc1,Percent Effect,"30.3 µM, […]",69.17%
Cc1nc(Nc2cnccn2)cc(C2CCN(c3ncccn3)C2)n1 (stereo not given),Percent Effect,"30.3 µM, […]",26.81%
